Among the data in PubChem BioAssay (NCI) are growth values, retold here.

Compounds without any hit were thinned out: in the full panel of roughly 83,000, 20% have a hit.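 Testing used 96-well plates and a 48-hour single-concentration exposure. Example: -40 means 40% of the starting cells died.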 A number with no mark means an inactive call. Calls of active or inactive are those of the source. Rule for the calls: active = growth percent below 10; inactive = the rest.

Holding throughout (assay): NCI-60 one-dose screen, 48 h (100 = growth as untreated, 0 = no growth, -100 = all killed)
Holding throughout (details): 10 µM unless noted

In test [1] the test system is NCI-H23 lung.
Test [2] relates to NCI-H226 lung.
Test [3] deals with NCI-H322M lung.
Test [4] concerns HOP-62 NSCLC.
Test [5] deals with NCI-H460 lung.
In test [6] the test system is HOP-92 NSCLC.
Test [7] deals with NCI-H522 lung.
Test [8] concerns A549/ATCC NSCLC.
For test [9], the system named is 786-0 renal.
The subject of test [10] is COLO 205 colon.

`O=C1c2ccccc2C(=O)c2c1oc1ccc3ccccc3c21`: the growth in test [1] is 33.7%; in test [2] it was 85.5%; in test [3], 83.1%; in test [4], 108%; in [5], 44.9%; in test [6] it was 102%. Further, the growth in test [7] is 97.5%; in test [8] it was 60.8%; in [9], 101%; in test [10], 107%.

As to `CC(C)NC(=O)OCC#CCOC(=O)NC(C)C`, the growth was 99.6% in test [1]; 106% in [2]; 86.8% in [3]; 104% in [4]; 108% in test [5]; 105% in test [6]. For the same molecule, the growth was 89.1% in [7], 96.7% in test [8], 102% in test [9] and 106% in test [10].

With `Clc1ccccc1Nc1nnc(-c2ccncc2)s1`, the growth in [1] was 102%; in test [2], 101%; in test [3], 93.7%; in test [4] it was 118%; in [5], 99.7%; in test [6] it was 93.9%. Moreover, the growth in [7] was 98.6%; in [8], 95%; in test [9] it was 80.2%; in [10], 114%.

`CC[C@H](Nc1nc(C)nc(N)c1C#N)c1nc2cccc(NCc3ccc(C(=O)NO)cc3)c2c(=O)n1-c1ccccc1`: the growth in test [1] is -17.5% (active); in test [2] it was -3.97% (active); in test [3], 24.5%; in test [4], 10.1%; in test [5], 2.36% (active); in [6], -1.54% (active). Moreover, the growth in [7] was -36.4% (active); in test [8], -31% (active); in test [9] it was 5.71% (active); in test [10] it was 0.926% (active).

As for `COc1cc(NC(C)CCCN)c2ncccc2c1Oc1ccc(Cl)cc1` (stereo not given), the growth in test [1] is 87.4%; in [2] it was 75%; in [3], 64.5%; in [4], 77.7%; in test [5] it was 83.8%; in test [6] it was 43.4%. Also, the growth in test [7] was 87.9%; in [8], 87.9%; in test [9], 67.3%; in test [10], 6.98% (active).

As to `CC[C@H](Nc1nc(N)nc(N)c1Cl)c1nc2cccc(NCc3ccc(C(=O)NO)cc3)c2c(=O)n1-c1ccccc1`, the growth is -71.6% (active) in [1]; 4.53% (active) in [2]; 35.8% in [3]; 11.6% in [4]; 1.8% (active) in test [5]; -15.7% (active) in [6]. The growth is -13.5% (active) in [7], -4.67% (active) in test [8], 3.36% (active) in test [9] and -20.1% (active) in [10].

Turning to `C#CC[C@@H]1C[C@]2(C)[C@H]3CC=C4[C@H]5[C@@H](C)[C@H](C)CC[C@]5(C(=O)NCCCCCCCCN)CC[C@@]4(C)[C@]3(C)CC[C@H]2C(C)(C)[C@H]1OC(C)=O`, the growth in test [1] was 79.3%; in test [2] it was 94.6%; in [3] it was 80.4%; in test [4], 104%; in [5], -63.8% (active); in test [6] it was 53.1%. For the same molecule, the growth in test [7] was -1.25% (active); in [8] it was 46.5%; in [9] it was 80.6%; in test [10], -23.4% (active).

For `Cc1cc(Cl)c2ccc(N(C)C)cc2n1`, the growth in test [1] is 100%; in [2], 97.6%; in [3] it was 110%; in test [4], 95.5%; in test [5], 106%; in [6] it was 102%. The growth in [7] was -10.1% (active); in test [8], 94.9%; in test [9], 99%; in [10], 102%.

`CCCc1n(Cc2ccc3ccccc3c2)c2ccccc2[n+]1Cc1ccc2ccccc2c1`: the growth is -12.9% (active) in test [1]; -4.44% (active) in [2]; 4.72% (active) in test [3]; -55.4% (active) in test [4]; -76.1% (active) in [5]; -48.1% (active) in test [6]. The growth in test [7] is -60.2% (active); in test [8], -19.4% (active); in test [9], -85.2% (active); in test [10] it was -77% (active).

As for `O=C(O)c1ccccc1N=Cc1ccccc1`, the growth in test [1] is 98%; in test [2] it was 132%; in test [3] it was 120%; in test [4] it was 100%; in test [5], 106%; in test [6], 90.2%. Further, the growth is 101% in test [7], 102% in test [8], 104% in [9] and 105% in [10].

For the molecule `COc1ccc(NC(=O)C2c3ccccc3C(=O)N(CC(C)C)C2c2cccs2)cc1` (stereo not given), the growth in [1] was 95.2%; in test [2], 92.7%; in test [3], 110%; in test [4], 90.1%; in test [5], 94.3%; in test [6] it was 94.1%. Besides, the growth in test [7] is 92.3%; in [8], 89.5%; in test [9], 98.8%; in test [10], 105%.

On to `CCOC(=O)C1=C(C)NC(SCc2nnc(-c3ccc(Cl)cc3)o2)=NC1c1ccc(Cl)cc1` (stereo not given), for which the growth in test [1] is 78.8%; in test [2], 69.9%; in test [3], 82.3%; in test [4], 92.8%; in test [5], 79%; in test [6], 64.1%. Moreover, the growth was 68.9% in [7], 69% in [8], 83.4% in test [9] and 79.6% in test [10].

In the case of `CCCCOc1ncnc2nc[nH]c12`, the growth in test [1] was 100%; in test [2] it was 94.2%; in test [3] it was 101%; in test [4], 96.1%; in [5] it was 113%; in test [6] it was 101%. In addition, the growth in [7] is 100%; in test [8], 99.3%; in test [9], 97.1%; in test [10], 110%.

Consider `CCCCCNCCCCCNc1cc(OC)cc2cccnc12`, for which the growth in [1] was 90.7%; in [2] it was 94%; in test [3] it was 89.4%; in test [4] it was 79.1%; in test [5] it was 95.9%; in [6], 9.38% (active). In addition, the growth in [7] was 89.6%; in test [8], 96.1%; in test [9], 83.1%; in [10], 63.6%.
